From PubChem BioAssay
Luc counter – Kinase-Glo luciferase inhibition (counter-screen). Kinase-Glo luciferase, ATP luminescence, 8 min. Potency, µM (titrated, usually from 38.3 µM), for inactives: at the highest dose activity change, negative = inhibition, hits mostly inhibitors. 200,000 tested, 0.28% active. AID 1379; further: on the % scale 0 is the no-effect control and ±100 the full control effect; nearly all actives have a fitted effect of over 60% in size
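Substrate mix (final 50 mM imidazole pH 7.2, 50 mM KCl, 7 mM MgCl2, 10 uM ATP, 0.01% Tween 20, 0.05% BSA) plus pin-tool compound, then Kinase-Glo detection mix; 8 min ambient, luminescence read.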
NPC1 promoter act – activators of NPC1 promoter. Huh7 NPC1 promoter luciferase reporter, 24 h. Potency, µM (doses to about 9.22 µM), for the others: top-dose activation, usual class: activators. 320,000 tested, 2.4% active; further: % of control where 0% means no effect; nearly all actives have a fitted effect of over 60% in size
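Stably transfected Huh7 (NPC1 promoter→luciferase), 1500 cells/well in Opti-MEM + 10% FBS, 2 h settle, then compound 24 h at 37 °C. Luminescence after 10 min with Amplite reagent.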
SMN2 splice enh – enhancers of SMN2 splice variant expression. AID 1458. 210,000 tested, 2.8% active. HEK293 SMN2-luciferase splicing reporter, luminescence, 30-36 h. Potency, µM (doses to about 46.1 µM), without a hit: top-dose activity change, positive = activation, usual class: activators; further: % of control where 0% means no effect; nearly all actives have a fitted effect of over 55% in size
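HEK293 cells carry an SMN2 […]–luciferase reporter in which exon 7 inclusion puts luciferase in frame. Cells were plated 10-12 h before compound addition, then incubated 30-36 h at 37C. ONE-Glo luminescence was read; sodium butyrate at 4.5 mM final served as control.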
Rab9 prom act – activates the Rab9 promoter | Potency, µM (top dose mostly 9.22 µM), for the others: at the top dose activation, negative = inhibition, usual class: activators | Huh7 Rab9 promoter-luciferase reporter, luminescence, 24 h | AID 485297 | 320,000 tested, 2.8% active; further: % of control where 0% means no effect; nearly all actives have a fitted effect of over 60% in size
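Using Huh7 cells stably transfected with Rab9 promoter–luciferase, compounds were incubated 24 h at 37 °C, 5% CO2; luciferase luminescence was read 10 min after reagent addition.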
FLuc modulator – firefly luciferase modulation, counter-screen for miR-21 project | P08659 | purified FLuc, Km substrates, luminescence inhibition | Potency, µM (highest dose often 57.5 µM), for the others: top-dose activity change, negative = inhibition, actives largely listed as inhibitors | 360,000 tested, 6.9% active | AID 588342;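 further: plate controls were vehicle for no effect and reference inhibitor for full effect; nearly all actives have a fitted effect of over 55% in size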
Target sequence (P08659 whole entry, looked up): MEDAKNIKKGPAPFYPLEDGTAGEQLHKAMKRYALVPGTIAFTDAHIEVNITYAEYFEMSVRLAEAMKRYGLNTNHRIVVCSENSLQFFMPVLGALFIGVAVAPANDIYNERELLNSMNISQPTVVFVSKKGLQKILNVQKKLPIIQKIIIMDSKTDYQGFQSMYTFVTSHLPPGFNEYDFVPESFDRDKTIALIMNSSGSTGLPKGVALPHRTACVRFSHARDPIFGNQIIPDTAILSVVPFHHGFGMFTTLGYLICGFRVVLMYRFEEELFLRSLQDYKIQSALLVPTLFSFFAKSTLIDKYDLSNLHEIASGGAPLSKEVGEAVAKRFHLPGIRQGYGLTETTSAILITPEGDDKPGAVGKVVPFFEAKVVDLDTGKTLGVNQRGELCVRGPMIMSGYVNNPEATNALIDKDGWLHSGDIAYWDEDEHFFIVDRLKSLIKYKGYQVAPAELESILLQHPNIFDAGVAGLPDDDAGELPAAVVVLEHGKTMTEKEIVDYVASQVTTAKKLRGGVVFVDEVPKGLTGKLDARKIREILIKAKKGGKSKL
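Purified P. pyralis luciferase, 10 nM final, with Km-level 10 uM D-luciferin and 10 uM ATP in 50 mM Tris acetate pH 7.5, 10 mM Mg acetate, 0.01% Tween-20, 0.05% BSA; 6-point qHTS titration about 60 µM downward; luminescence read.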
ELG1 genotoxic – inducers of genotoxicity in HEK293T ELG1-luciferase cells. AID 504466. Potency, µM (highest dose often 46 µM), inactives show top-dose activity change, positive = activation, hits mostly activators. HEK293T ELG1-luciferase reporter, luminescence, 16 h. 330,000 tested, 1.3% active; further: % of control where 0% means no effect; nearly all actives have a fitted effect of over 60% in size
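Cells (2,000/well) expressing the ELG1-luciferase fusion are dosed by pin tool and kept 16 hr at 37 °C, 5% CO2. Signal comes from ONE-Glo luciferase reagent after 30 min at room temperature.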
* hit, by the source's call; ? = inconclusive; . = no result shown; [ ] = remark or other dose. Most compounds without a hit are left out; they make up all but 7.4% or so of the library. The call rests on the fitted dose curve; in most records, active means well fitted curve in the direction sought with a large enough effect; inconclusive means small, poorly fitted or top-dose-only effect, or another doubt; inactive means no such curve, though single readings can be large; an effect the other way counts as inactive or inconclusive. Potency means the concentration at half of the fitted maximal effect.

SMILES | Luc counter | NPC1 promoter act | SMN2 splice enh | Rab9 prom act | FLuc modulator | ELG1 genotoxic
Cc1nn(-c2ccccc2)c(N)c1C(O)(C(F)(F)F)C(F)(F)F | 5% | -5% | 18% | -12% | -4% | -1%
Cc1ccc(C(=O)N/N=C\c2sccc2C)cn1 | -8% | ? | ? | ? | 17µM* | ?
O=C(COc1ccc(Cl)cc1)Nc1ccc(NC(=O)c2ccco2)cc1 | . | 16% | . | 13% | 1% | ?
Cc1ccc(-c2cn(-c3ccccc3)c(SCC(=O)NC3CCS(=O)(=O)C3)n2)cc1C (configuration not stated) | 3% | 3.2µM* | ? | 2µM* | ? | ?
ICCc1ccccc1 | . | . | -8% | . | . | .
O=C(NCCN1CCOCC1)c1sc2cc(Cl)ccc2c1Cl | . | 1% | . | 0% | -16% | 16%
COc1ccccc1N1CCN(C(=O)CCS(=O)(=O)c2cc(Br)cc3c2N(C(=O)C2CC2)CC3)CC1 | . | . | 1% | . | 6% | .
CCCc1cc(C(=O)NC2CCCCC2)no1 | -6% | 4µM* | 14µM* | ? | ? | 16µM*
Cc1sc(NC(=O)c2ccco2)c(C(=O)c2ccc(Cl)cc2)c1C | 3% | -1% | -19% | -2% | -9% | 1%
CC(C)OCCCN(Cc1ccco1)C(=O)c1cc2c(s1)-c1ccccc1OC2 | . | . | -32% | . | -11% | .
O=C(O)c1ccc(CSc2nc3ccc(NC(=O)c4ccccc4C(=O)O)cc3s2)cc1 | 3% | -5% | 19% | -5% | 17µM* | -1%
N/C(=N\OC(=O)N1CCOCC1)c1ccccc1 | ? | 24% | -75% | 27% | 17µM* | 6%
C/C(=N\NC(=O)c1cc2ccccc2cc1O)c1cc2ccccc2o1 | . | 20% | . | 11% | 15µM* | -11%
O=C(Nc1nc2ccccc2[nH]1)c1ccc(F)c(S(=O)(=O)N2CCOCC2)c1 | -2% | ? | ? | ? | 17µM* | 14%
COc1cccc(-c2nnc(-c3ccc(C(F)(F)F)cc3)o2)c1OC | 1% | 26% | 18µM* | ? | 7.6µM* | ?
Cc1cnc(NC(=O)CCNC(=O)c2ccccc2Cl)s1 | -2% | 0% | -18% | -4% | -1% | 0%
O=C(O)c1ccc(N/N=C/c2ccc(-c3cccc(Cl)c3)o2)cc1 | . | 0.45µM* | . | 0.32µM* | 2.7µM* | ?
Cc1cccc(-c2nc3sc(C)cc3c(=O)o2)c1 | -3% | 23% | . | 13% | 2.7µM* | 12%
COc1cc(C(=O)Nc2nc3ccc(S(=O)(=O)N4CCOCC4)cc3s2)cc(OC)c1OC | -3% | -1% | -12% | -6% | -1% | -4%
O=C(NCc1cccnc1)c1cc(-c2ccccc2)on1 | 1% | 29% | 16µM* | ? | ? | 21µM*
Cc1ccc(NC(=O)CSc2nnc(CN3CCOCC3)n2C)cc1C | 18% | -1% | -43% | -4% | -3% | -1%
CCCNC(=O)C1CCN(S(=O)(=O)c2ccc3c(c2)CCCN3C(C)=O)CC1 | . | . | . | . | 1% | .
O=C(Nc1ccccc1)Nc1nnc(-c2ccccc2)s1 | . | ? | . | ? | -5% | 13%
CC1(C)C(C(=O)O)N2C(=O)CC2S1(=O)=O (configuration not stated) | 0%[39.9 µM] | . | . | . | . | .
c1cc(CNc2ccc3c(c2)OCCO3)ccn1 | -2% | 0% | 11% | 1% | ? | 18µM*
SMILES | Luc counter | NPC1 promoter act | SMN2 splice enh | Rab9 prom act | FLuc modulator | ELG1 genotoxic
Cc1cccc(N2C(=O)C(CC(=O)Nc3ccc(F)cc3)N(C3CCCC3)C2=O)c1 (configuration not stated) | . | . | . | . | -1% | .
O=C(/C=C/c1ccc(Cl)c([N+](=O)[O-])c1)Nc1cccnc1 | 3% | 0% | 6% | -10% | -11% | 7%
COc1cccc(NC(=O)CCSc2nc(-c3ccco3)cc(C(F)(F)F)n2)c1 | . | . | -25% | . | 2% | .
CC(C)(Oc1ccc(Cl)cc1)C(=O)Nc1ccc2oc(=O)ccc2c1 | . | 2% | . | -2% | 1% | -3%
O=C(Nc1ccccc1)N(Cc1cccs1)c1ccc(Cl)cc1 | . | . | . | . | -15% | .
Cc1cccc(C(=O)NNC(=O)C23CC4CC(CC(C4)C2)C3)c1O | . | -4% | . | 14% | 15µM* | 23%
COCCCNc1oc(/C=C/c2cc(OC)c(OC)c(OC)c2)nc1C#N | . | . | ? | . | -1% | .
CCNC(=S)/N=C(\N)Nc1nc(C)c2cc(C)ccc2n1 | . | 3.5µM* | . | 2.8µM* | 6µM* | ?
COc1cccc(C(=O)Nc2ccccc2-c2nc3ccccc3s2)c1 | . | . | 9% | . | -1% | .
COc1ccc(Nc2nc(-c3c[nH]c4ccccc34)cs2)cc1 | -1% | 23% | ? | 20% | 15µM* | 13%
Cc1ccc(NC(=O)CCNS(=O)(=O)c2ccc3c(c2)CCN3C(=O)C2CC2)c(Cl)c1 | . | . | . | . | -1% | .
CCCn1cc(SCC(=O)Nc2nnc(C)s2)c2ccccc21 | 5% | -6% | 12% | -6% | 4% | 8%
CCCn1c(-c2ccc(F)cc2)nc2c(NCCCN3CCCCC3C)nc(C)nc21 (configuration not stated) | -2% | . | -9% | . | . | .
O=C(c1ccco1)N1CCN(c2ncnc3c2oc2ccccc23)CC1 | -2% | -2% | 4% | 2% | 24µM* | ?
CCOC(=O)c1sc(N2C(=O)c3oc4cc(C)c(C)cc4c(=O)c3C2c2ccc(C)cc2)nc1C (configuration not stated) | . | . | 30% | . | 3% | .
CCOC(=O)c1sc(=NC(=O)c2cccs2)n(C)c1C | -12% | 1% | 3.2µM* | ? | 1.3µM* | ?
O=C(c1ccc(CS(=O)c2ccccc2Cl)o1)N1CCN(c2ccccc2F)CC1 (configuration not stated) | . | . | . | . | 5% | .
CCCCOc1ccc(-c2ncc(N)cn2)cc1 | . | 1.8µM* | . | 2.8µM* | 6.7µM* | ?
